PubChem BioAssay AID624305 (National Center for Advancing Translational Sciences (NCATS), 2012)
Results filed as inconclusive are left out. Entries that show only a call come without a potency. A number with no mark means an inactive call. Active and inactive are the calls of the source. The call rests on the fitted dose curve; in most records, active means well fitted activation curve with a large enough effect; inconclusive means small, poorly fitted or top-dose-only effect; inactive means no such curve, though single readings can be large or run the other way.

Experiment: qHTS assay for re-activators of p53 using a Luc reporter: Hit Validation; further: nearly all actives have a fitted effect of over 75% in size
Conditions: p53-responsive luciferase reporter cells, luminescence, H1299 line expressing heat-sensitive Ala138Val p53; series mostly up to 46.1 µM
Outline: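 H1299 (p53-null) cells stably carrying p53-A138V and a BP100-luciferase reporter, 1000 cells/well, treated 24 h at 37 deg C. Compounds at several concentrations, 1:5 dilution; nocodazole control; luminescence read after 10 min with detection reagent.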
Potency means the concentration at half of the fitted maximal effect.

SMILES	Potency	activation
O=C(O)C1C2C=CC(C2)C1C(=O)Nc1ccccc1Br (stereo not drawn)	inactive	–
Cc1ccc(-c2nnc(N(C)C(=O)C3CCCO3)s2)cn1 (stereo not drawn)	inactive	–
O=C(NC(=S)NC1CCCCC1)c1ccccc1[N+](=O)[O-]	inactive	–
CS(=O)(=O)n1nc(-c2ccc(Cl)cc2)nc1SCc1ccccc1	20600 nM (active)	–
COc1ccc2oc(-c3cccc(NC(=O)CSc4ccc(Cl)cc4)c3)nc2c1	–	-2.44% [at 9.22 µM]
O=C(CSc1nnc(-c2ccc(F)cc2)c2ccccc12)Nc1ccccc1	inactive	–
Cc1cccc(-c2noc(CCC(=O)N3CCN(c4cc(C)ccc4C)CC3)n2)c1	23100 nM (active)	–
CC(OC(=O)c1cccc([N+](=O)[O-])c1)C(=O)N1CCc2ccccc21 (stereo not drawn)	inactive	–
COc1ccc2nc(NC(=O)Nc3ccccc3OC)sc2c1	9200 nM (active)	–
CC12CN(C(=O)c3cccc([N+](=O)[O-])c3)C3(C#N)CC1CCC23C (stereo not drawn)	inactive	–
O=C(Nc1cnc2ccccc2c1)C1COc2ccccc2O1 (stereo not drawn)	9200 nM (active)	–
N/C(=N\OC(=O)c1cc(Cl)ccc1Cl)c1ccccn1	920 nM (active)	–
Cc1cc(C)cc(NC(=O)CSc2nnc(-c3ccccc3C)o2)c1	inactive	–
CN(Cc1ccccc1)C(=O)CNC(=O)Cn1cnc2ccccc2c1=O	inactive	–
CC(=O)N1CCN(C(=O)COC(=O)COc2c(C)cc(C)cc2C)CC1	inactive	–
O=C(O)c1ccc(N/N=C/c2ccc3ncccc3c2)cc1	184 nM (active)	–
COc1ccc([N+](=O)[O-])cc1NC(=O)CSCc1ccc(Br)cc1	inactive	–
Cn1c(=N)n(CC(=O)c2ccc(Cl)c(Cl)c2)c2ccccc21	580 nM (active)	–
CCCC(=O)NC(c1cccs1)c1cc([N+](=O)[O-])c2cccnc2c1O (stereo not drawn)	inactive	–

SMILES	Potency	activation
CCCCCCC1CC(/C(C)=N\NC(N)=O)OC1=O (stereo not drawn)	inactive	–
CCN(CC)C(=O)CNC(=S)N(CCCN1CCOCC1)Cc1cccs1	inactive	–
Nc1c(C(=O)c2ccc(Cl)cc2)oc2ccccc12	inactive	–
Clc1ccc(-c2cn3cc(Br)ccc3n2)cc1Cl	206 nM (active)	–
O=C(NCC1CCCO1)c1ccc(NC(=O)c2cccc([N+](=O)[O-])c2)cc1 (stereo not drawn)	inactive	–
CC(Cc1ccccc1)NC(=O)c1ccc([N+](=O)[O-])cc1 (stereo not drawn)	2590 nM (active)	–
COc1ccc(N2CCN(C3CCCN(Cc4cccc(OC)c4)C3)CC2)cc1 (stereo not drawn)	inactive	–
COCCn1c(SCC(=O)c2c(N)n(C3CC3)c(=O)[nH]c2=O)nnc1-c1cccc(C)c1	inactive	–
CC(=O)c1cc2c(C)c(C(=O)c3ccccc3)oc2cc1O	411 nM (active)	–
COc1cc(NC(=O)CN2CCCCC2)c(C)cc1[N+](=O)[O-]	–	9.16% [at 9.22 µM]
Cn1c(CCN2CCCCC2)nc2cc(NC(=O)Nc3ccccc3)ccc21	inactive	–
Cc1cc(N2CCCCC2)n2ncc(-c3ccc(Cl)cc3)c2n1	820 nM (active)	–
CCC(=O)Nc1ccc2oc(-c3cccc(C)c3)nc2c1	73.1 nM (active)	–
CCOc1ccc(N2C(=O)c3ccccc3NC2(C)CC)cc1 (stereo not drawn)	9200 nM (active)	–
CN(Cc1ccccc1)c1ncnc2ccc(Br)cc12	inactive	–
O=C(N/N=C/C1C(c2ccccc2)C1(Cl)Cl)c1cccc(Cl)c1 (stereo not drawn)	inactive	–
C(=C\c1nc(-c2ccccc2)no1)/c1ccccc1	2310 nM (active)	–
Cc1ccc(S(=O)(=O)CNC(=O)c2ccccc2)cc1	inactive	–
Cc1ccnc(NC(=S)NC(=O)c2cccs2)c1	82 nM (active)	–
